# Measured values reported in PubChem BioAssay.
# Calls of active or inactive are those of the source. Unless noted, how the calls were made is not given here.
# Columns and labels:
# [1] = compounds binding Alexa647 anti-His antibody – biochemical, small-molecule microarray, 635 nm fluorescence, artefact control for SMM control protein annotation, primary screen (AID 1128); conditions: higher = more signal;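 further: score merges feature fluorescence with signal-to-noise for each printed compound spot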
# [2] = tested on: Human papillomavirus type 1a E7 protein (residues 1-88); test: HPV1a E7 small-molecule binders, primary screen, biochemical, small-molecule microarray, residues 1-88, 635 nm (AID 1129); conditions: small-molecule microarray binding, fluorescence 635 nm; higher = more signal
# [3] = target: Focal adhesion kinase 1 (Homo sapiens) (UniProt Q05397); test: PTK2 protein binding on printed compound slides – biochemical, small-molecule microarray, 635/667 nm fluorescence, BSA, DTT, primary screen (AID 1130); conditions: 635 nm fluorescence, higher = more signal;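 further: composite of spot emission at 667 nm and signal to noise over triplicate slides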
# [4] = tested on: Fibrinogen (Alexa647-labelled); test: Alexa647-fibrinogen binding to printed small molecules – biochemical, small-molecule microarray, 635/667 nm fluorescence, artefact control for SMM control-protein annotation, profiling panel (AID 1131); conditions: fibrinogen-A647 binding fluorescence, higher = more signal;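 further: z-score merges 667 nm fluorescence with per-spot signal-to-noise over triplicate slides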
# [5] = target: Follistatin (Homo sapiens) (UniProt P19883); test: FST protein binding to printed compounds – biochemical, small-molecule microarray, 635/667 nm fluorescence, primary screen (AID 1132); conditions: 635 nm fluorescence, higher = more signal
# [6] = target: Fibroblast growth factor 2 (Homo sapiens) (UniProt P09038); test: basic fibroblast growth factor binding to printed compounds – biochemical, small-molecule microarray, 635/667 nm fluorescence, primary screen (AID 1133); conditions: FGF2, fluorescence 635/667, higher = more signal
# [7] = JC-1 mitochondrial potential readout, lung cancer cells – cell-based, A549, JC-1 fluorescence, basal, 24 h, 100 nL, profiling panel (AID 1138); conditions: higher = more signal;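 further: A549 lung adenocarcinoma cells under basal conditions with no added stimulus; test concentration not given here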
# Lefty1 = Lefty1 protein binding to printed compounds – biochemical, small-molecule microarray, 635/667 nm fluorescence, primary screen (AID 1139); conditions: fluorescence 635/667, higher = more signal
# [8] = tested on: wheat germ agglutinin (Triticum aestivum), Alexa647-labelled; test: Alexa647-WGA lectin binding to printed small molecules – biochemical, small-molecule microarray, 635/667 nm fluorescence, artefact control for SMM control-protein annotation, profiling panel (AID 1140); conditions: WGA-A647 binding, 635 nm fluorescence, higher = more signal;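 further: score merges 667 nm feature emission with signal to noise over triplicate slides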
# [9] = target: Luciferin 4-monooxygenase (Photinus pyralis) (UniProt P08659); test: inhibition of purified Photinus pyralis luciferase – biochemical, luminescence, purified enzyme, 2006 set, primary screen (AID 1141); conditions: purified firefly luciferase, SteadyGlo luminescence, 30 min; higher = more signal, called active from +8 up or from −8 down;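 further: cell-free assay with purified firefly luciferase at 100 ng per well in PBS; test concentration not given here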
# [10] = tested on: Wnt5a (protein binding on small-molecule microarray); test: small molecules binding Wnt5a protein – biophysical, small-molecule microarray, 635/667 nm fluorescence, primary screen (AID 1142); conditions: 635 nm fluorescence, higher = more signal;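 further: fluorescence read at 667 nm with signal to noise per printed feature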
# [11] = ATP-based viability of Huh7 replicon cells – cell-based, CellTiter-Glo luminescence, basal, 48 h, cytotoxicity control for HCV replication inhibitor project, primary screen (AID 1143); conditions: higher = more signal, called active from +8 up or from −8 down;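 further: Huh7 hepatoma cells carrying a hepatitis C replication reporter with no stimulus; test concentration not given here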
# [12] = Pseudomonas biofilm growth suppression – PAO1 strain, BacTiter-Glo luminescence, LB-PBS, primary screen (AID 1144); conditions: P. aeruginosa PAO1 biofilm, 12 h, higher = more signal
# [13] = basal CRE-LacZ reporter activity in PC12 – cell-based, unstimulated, primary screen (AID 1145); conditions: no forskolin, luminescence, 4.5 h, higher = more signal, called active from +8 up or from −8 down
# [14] = forskolin-driven CRE-LacZ activity in PC12 – cell-based, CRE-LacZ reporter, forskolin-stimulated, primary screen (AID 1146); conditions: luminescence, 4.5 h, higher = more signal, called active from +8 up or from −8 down;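 further: PC12 cells with 6xCRE LacZ reporter stimulated by forskolin 10 µM; beta-galactosidase reporter signal reflecting CREB driven transcription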
# [15] = target: Streptavidin (Streptomyces avidinii) (UniProt P22629); test: compounds binding control protein streptavidin – biophysical, small-molecule microarray, 635/667 nm fluorescence, artefact control for SMM compound annotation, primary screen (AID 1147); conditions: higher = more signal;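 further: signal reflects streptavidin binding to arrayed compounds as a control protein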
# [16] = probe aInhba binding on compound microarray – biochemical, small-molecule microarray, 635/667 nm fluorescence, primary screen (AID 1148); conditions: higher = more signal;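 further: score merges 667nm spot fluorescence with signal-to-noise for antibody binding to printed compounds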
# Torsin-1A (Homo sapiens) [17] = target: Torsin-1A (Homo sapiens) (UniProt O14656); test: TOR1A wild-type binding on microarray – cell lysate, small-molecule microarray, lysate, 635/667 nm, primary screen (AID 1149); conditions: COS7 hTOR1A-WT lysate, 635 nm fluorescence, higher = more signal
# Torsin-1A (Homo sapiens) [18] = target: Torsin-1A (Homo sapiens) (UniProt O14656); test: torsin A mutant lysate binding on microarrays – cell lysate, small-molecule microarray, COS7 lysate, 635/667 nm fluorescence, primary screen (AID 1150); conditions: COS7 hTOR1A mutant lysate, 635 nm fluorescence, higher = more signal;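 further: score pools 667 nm emission and signal to noise measuring lysate protein binding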
# [19] = tested on: Sonic hedgehog protein (Shh); test: Sonic hedgehog microarray binding compounds – biochemical, small-molecule microarray, 635/667 nm fluorescence, primary screen (AID 1151); conditions: 635 nm fluorescence, higher = more signal;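 further: Shh protein binding to compounds spotted on small-molecule microarray slides; score combines spot fluorescence intensity with signal-to-noise across triplicate slides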
# Torsin-1A (Homo sapiens), sequence (O14656 whole entry, looked up): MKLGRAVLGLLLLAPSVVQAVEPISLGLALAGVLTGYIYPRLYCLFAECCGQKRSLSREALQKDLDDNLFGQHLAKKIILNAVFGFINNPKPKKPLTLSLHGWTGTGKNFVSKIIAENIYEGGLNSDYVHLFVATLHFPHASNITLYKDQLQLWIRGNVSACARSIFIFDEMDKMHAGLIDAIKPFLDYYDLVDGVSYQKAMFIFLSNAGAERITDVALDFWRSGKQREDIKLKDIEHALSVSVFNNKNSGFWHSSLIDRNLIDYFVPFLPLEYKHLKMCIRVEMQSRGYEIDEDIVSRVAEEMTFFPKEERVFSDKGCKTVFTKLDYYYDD
# Fibroblast growth factor 2 (Homo sapiens), sequence (P09038 whole entry, looked up): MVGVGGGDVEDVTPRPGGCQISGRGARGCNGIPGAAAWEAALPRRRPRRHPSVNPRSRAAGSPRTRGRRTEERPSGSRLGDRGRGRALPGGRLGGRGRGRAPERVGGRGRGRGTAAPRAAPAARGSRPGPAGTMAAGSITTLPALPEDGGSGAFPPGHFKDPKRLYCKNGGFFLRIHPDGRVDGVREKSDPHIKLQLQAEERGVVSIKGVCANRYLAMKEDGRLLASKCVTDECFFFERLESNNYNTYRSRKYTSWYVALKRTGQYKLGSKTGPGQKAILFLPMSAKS
# Streptavidin (Streptomyces avidinii), sequence (P22629 whole entry, looked up): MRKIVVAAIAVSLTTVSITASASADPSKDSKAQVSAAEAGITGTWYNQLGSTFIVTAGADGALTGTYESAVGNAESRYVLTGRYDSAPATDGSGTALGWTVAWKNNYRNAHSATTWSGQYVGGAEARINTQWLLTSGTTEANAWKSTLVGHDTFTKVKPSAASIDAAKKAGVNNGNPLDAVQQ
# Luciferin 4-monooxygenase (Photinus pyralis), sequence (P08659 whole entry, looked up): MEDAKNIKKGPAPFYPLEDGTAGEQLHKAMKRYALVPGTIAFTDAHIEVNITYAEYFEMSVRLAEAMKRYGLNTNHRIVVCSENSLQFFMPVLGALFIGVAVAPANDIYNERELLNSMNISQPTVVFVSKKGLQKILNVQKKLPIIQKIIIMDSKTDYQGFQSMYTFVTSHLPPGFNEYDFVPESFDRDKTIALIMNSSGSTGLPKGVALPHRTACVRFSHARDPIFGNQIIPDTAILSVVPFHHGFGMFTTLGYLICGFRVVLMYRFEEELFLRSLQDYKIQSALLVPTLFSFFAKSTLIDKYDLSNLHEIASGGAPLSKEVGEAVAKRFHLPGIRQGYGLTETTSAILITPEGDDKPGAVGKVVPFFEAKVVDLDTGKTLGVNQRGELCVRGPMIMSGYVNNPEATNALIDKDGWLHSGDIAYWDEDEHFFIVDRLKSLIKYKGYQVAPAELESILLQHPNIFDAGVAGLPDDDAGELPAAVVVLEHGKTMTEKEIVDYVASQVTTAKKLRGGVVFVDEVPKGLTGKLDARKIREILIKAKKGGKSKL
# Follistatin (Homo sapiens), sequence (P19883 whole entry, looked up): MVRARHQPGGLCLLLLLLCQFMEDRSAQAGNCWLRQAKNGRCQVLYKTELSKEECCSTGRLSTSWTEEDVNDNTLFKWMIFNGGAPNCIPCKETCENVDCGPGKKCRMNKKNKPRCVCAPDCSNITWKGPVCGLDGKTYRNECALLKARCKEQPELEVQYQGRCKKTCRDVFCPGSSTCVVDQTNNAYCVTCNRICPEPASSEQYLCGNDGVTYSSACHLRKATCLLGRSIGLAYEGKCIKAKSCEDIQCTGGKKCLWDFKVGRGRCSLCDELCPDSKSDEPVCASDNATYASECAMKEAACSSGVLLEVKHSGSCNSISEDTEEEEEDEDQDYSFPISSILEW
# Focal adhesion kinase 1 (Homo sapiens), sequence (Q05397 whole entry, looked up): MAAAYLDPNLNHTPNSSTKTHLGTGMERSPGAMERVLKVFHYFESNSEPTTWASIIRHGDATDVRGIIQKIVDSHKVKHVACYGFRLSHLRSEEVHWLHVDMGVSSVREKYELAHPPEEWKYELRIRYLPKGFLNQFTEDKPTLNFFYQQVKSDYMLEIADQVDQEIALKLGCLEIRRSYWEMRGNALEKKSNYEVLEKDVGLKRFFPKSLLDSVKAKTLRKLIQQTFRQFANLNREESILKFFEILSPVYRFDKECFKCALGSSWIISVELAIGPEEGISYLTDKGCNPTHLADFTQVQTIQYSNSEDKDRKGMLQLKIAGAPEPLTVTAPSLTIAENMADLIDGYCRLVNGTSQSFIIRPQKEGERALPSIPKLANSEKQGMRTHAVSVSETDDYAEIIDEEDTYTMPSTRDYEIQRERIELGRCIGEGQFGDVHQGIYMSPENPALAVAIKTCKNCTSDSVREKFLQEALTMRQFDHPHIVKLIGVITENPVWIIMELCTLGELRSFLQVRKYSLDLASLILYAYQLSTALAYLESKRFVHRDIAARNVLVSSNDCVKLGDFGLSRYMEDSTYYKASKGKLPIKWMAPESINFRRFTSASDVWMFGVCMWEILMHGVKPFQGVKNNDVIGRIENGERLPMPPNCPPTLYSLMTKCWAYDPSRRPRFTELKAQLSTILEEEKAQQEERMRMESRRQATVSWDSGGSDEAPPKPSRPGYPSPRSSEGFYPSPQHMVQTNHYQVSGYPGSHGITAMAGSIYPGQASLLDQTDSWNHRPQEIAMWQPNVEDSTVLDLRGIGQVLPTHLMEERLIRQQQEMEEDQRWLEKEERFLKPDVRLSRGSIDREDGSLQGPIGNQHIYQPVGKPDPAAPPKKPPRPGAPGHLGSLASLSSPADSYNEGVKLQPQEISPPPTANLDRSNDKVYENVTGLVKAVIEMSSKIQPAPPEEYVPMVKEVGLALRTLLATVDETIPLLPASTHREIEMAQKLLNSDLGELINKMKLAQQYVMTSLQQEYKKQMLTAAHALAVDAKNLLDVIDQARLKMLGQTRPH
Compound,composite z-score [1],composite z-score [2],composite z-score [3],composite z-score [4],composite z-score [5],composite z-score [6],z-score [7],composite z-score (Lefty1),composite z-score [8],z-score [9],composite z-score [10],z-score [11],z-score [12],z-score [13],z-score [14],composite z-score [15],composite z-score [16],composite z-score (Torsin-1A (Homo sapiens) [17]),composite z-score (Torsin-1A (Homo sapiens) [18]),composite z-score [19]
O=C1OCCC/C=C\[C@H]2OC34C=CCN(Cc5ccccc5)C(=O)[C@H]3N(CCCCCCO)C(=O)[C@@H]4C12 (stereo not given in full),0.727,-0.39,0.0123,-1.98,-1.61,-0.929,1.59,-1.55,-0.513,-1.76 (inactive),-0.489,0.233 (inactive),-1.14 (inactive),1.01 (inactive),0.0851 (inactive),-0.821,-0.147,-0.309,1.9,-0.693
CCCC=C(CCC)[C@@H](NS(=O)(=O)c1cccs1)c1ccc(C(=O)OC)cc1,1.16,1.17,0.496,1.02,0.825,-0.186,-2.96,-0.3,1.17,0.917 (inactive),0.247,-3.88 (inactive),0.276 (inactive),0.201 (inactive),0.91 (inactive),1.37,0.16,-0.0907,0.647,-0.168
CCCCc1cn(C[C@H](Cc2ccccc2)NC(=O)N[C@H](CO)CCc2oc(C(C)=O)c(C(=O)OC)c2C(=O)OC)nn1,0.97,1.2,0.54,0.921,1.18,0.866,-0.419,1.16,0.445,1.29 (inactive),0.276,-2.8 (inactive),-1.09 (inactive),1.02 (inactive),0.549 (inactive),0.881,-0.0448,0.992,0.454,1.99
Cc1ccc(S[C@]2(C(=O)NCCN3CCOCC3)CC(=O)N(Cc3ccccc3)[C@@H]2c2ccc(CO)cc2I)cc1,1.75,-0.104,0.217,-1.42,-0.422,-1.2,0.0777,-1.08,-0.592,0.4 (inactive),0.0376,-5.17 (inactive),-0.779 (inactive),-0.114 (inactive),1.8 (inactive),-0.755,-0.0719,-1.46,0.59,-0.685
CCOC(=O)[C@H]1C/C=C/C[C@H](C(=O)OCC)C(=O)O[C@H]2[C@@H](OC)O[C@H](CO)[C@@H](OC(=O)Nc3ccc(C#N)cc3)[C@@H]2OC1=O,0.514,0.45,0.499,-0.274,0.336,0.121,-1.92,0.519,0.852,0.215 (inactive),0.121,-6.66 (inactive),-2.89 (inactive),-1.29 (inactive),-1.66 (inactive),-0.576,-0.128,0.392,1.08,0.673
O=C1O[C@@H](c2ccccc2)[C@@H](c2ccccc2)N2[C@@H](c3ccc(OCCO)cc3)[C@]3(C(=O)Nc4ccccc43)[C@@H](C(=O)NC[C@H](O)c3ccccc3)[C@H]12,0.87,0.894,-0.177,0.371,1.34,0.968,-0.575,0.0849,0.638,-1.46 (inactive),0.0635,-1.19 (inactive),-0.388 (inactive),-0.606 (inactive),2.97 (inactive),0.146,0.0561,0.437,0.14,0.95
COC(=O)[C@@]1(Cc2ccc(F)cc2)[C@H]2c3cc(C(=O)N(C)C)n(CC4CC4)c3C[C@H]2CN1C(=O)c1ccccc1,1.54,1.21,-0.0938,0.94,0.581,-0.272,0.524,-0.12,1.08,0.184 (inactive),1.96,-2.68 (inactive),0.163 (inactive),1.54 (inactive),0.581 (inactive),1.79,1.56,-0.532,0.224,-1.04
O=C1C[C@]2(c3ccc([N+](=O)[O-])cc3)C(=O)N(CCN3CCOCC3)c3cc(CO)ccc3[C@H]2N1C1CCCCC1,-0.106,-1.24,-0.617,0.975,-0.414,0.189,0.631,-0.599,0.409,-0.648 (inactive),-0.179,-2.16 (inactive),-0.02 (inactive),-0.322 (inactive),0.254 (inactive),-0.834,-0.0021,-0.489,-0.517,-0.132
Cc1ccc(C(C)CC(O)C2C=CC3C(=O)N(C)C(=O)C3N2NC(=O)OC(C)(C)C)o1 (stereo not given),1.65,1.01,0.759,0.314,0.997,0.48,-0.475,0.444,0.563,-1.3 (inactive),0.376,0.963 (inactive),0.399 (inactive),0.0569 (inactive),-0.0179 (inactive),1.22,0.4,0.204,1.05,0.245
CN1C(=O)C2C=CC(C(O)c3cccs3)N(Nc3ccccc3)C2C1=O (stereo not given),0.803,1.16,0.251,0.024,0.492,-0.294,0.0177,0.249,0.508,-0.0014 (inactive),0.455,0.593 (inactive),-0.0101 (inactive),0.426 (inactive),0.711 (inactive),0.389,0.406,0.757,0.738,0.251
